Screens deposited in PubChem BioAssay by NMMLSC.
Pemphigus Ab inh = human desmoglein-3 autoantibody binding inhibition; DSG3-coupled beads, scFv-anti-DSG3-GFP binding, flow cytometry; hits give low values; binding (percent of control), % at 10 µM; hit rate 0.48% among 310,000; AID 588358;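 active means binding more than 3 SD below its plate's average and above zero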;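 further: hits lower antibody fragment binding to DSG3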
MEP2-GFP yeast = alters MEP2-GFP fluorescence in TOR pathway yeast screen. hit rate 0.51% among 330,000. S. cerevisiae MEP2-GFP strain, flow cytometry GFP, 3 h; 100% = DMSO control level. GFP response vs DMSO, % at 10 µM. AID 2016;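 active means GFP response versus DMSO above a set limit, roughly screen mean plus 3 SD, cut at about 180% in these data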;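 further: median GFP fluorescence of the barcode-gated MEP2-GFP cells per well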
RPL19A TOR yeast = alters RPL19A-GFP fluorescence in TOR pathway yeast screen; AID 2025; hit rate 0.3% among 330,000; S. cerevisiae RPL19A-GFP strain, flow cytometry, 3 h; hits give low values; percent response vs DMSO, % at 10 µM;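 active means percent response vs DMSO below 50%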;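 further: median channel GFP fluorescence of the barcoded RPL19A-GFP strain; ratio of sample median GFP to plate DMSO average so 100% = DMSO; lower means less RPL19A-GFP as with rapamycin TOR inhibition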
LAP4-GFP MLPCN = yeast TOR pathway LAP4-GFP modulation; GFP response vs DMSO, % at 10 µM; S. cerevisiae LAP4-GFP multiplex, flow cytometry GFP, 3 h; median GFP as percent of DMSO wells; hit rate 0.34% among 320,000;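 active means GFP response vs DMSO above a set limit, about the screen mean plus 3 SD, cut at about 150% in these data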
AGP1-GFP MLPCN = alters AGP1-GFP fluorescence in TOR pathway yeast screen. S. cerevisiae AGP1-GFP multiplex flow cytometry, 3 h; GFP as percent of DMSO wells. GFP response vs DMSO, % at 10 µM. hit rate 0.02% among 320,000;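 active means GFP response relative to DMSO above a set limit, near screen average plus 3 SD, cut at about 150% in these data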;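 further: median GFP channel fluorescence of the gated AGP1 strain per well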
CIT2 TOR yeast = yeast TOR pathway CIT2-GFP modulation. S. cerevisiae CIT2-GFP strain, flow cytometry, 3 h; 100 means same as DMSO wells. GFP response vs DMSO, % at 10 µM. hit rate 0.065% among 320,000;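 active means GFP response relative to DMSO above a set limit, near the screen mean plus 3 SD, cut at about 150% in these data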;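 further: ratio of well median GFP fluorescence to mean of DMSO wells on the plate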
LAP4 cherry2 = reconfirmed LAP4-GFP TOR pathway modulator in yeast; shares compounds with LAP4-GFP MLPCN; S. cerevisiae LAP4-GFP strain, flow cytometry GFP, 3 h; GFP response vs DMSO, % at 10 µM; hit rate 20% among 590; AID 2621;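 active means GFP signal as percent of the solvent control above about 150%, meaning raised reporter expression, limit read from the data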;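 further: ratio of well median GFP fluorescence to plate DMSO mean so 100% = DMSO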
MEP2-GFP pick2 = second confirmation of modulators of TOR reporter MEP2-GFP in yeast; shares compounds with LAP4-GFP MLPCN; GFP response vs DMSO, % at 10 µM; hit rate 10% among 590; S. cerevisiae MEP2-GFP strain, flow cytometry GFP, 3 h;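 active means GFP signal above 150% of the solvent control wells, that is a rise of more than half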;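 further: median channel GFP fluorescence of all gated yeast cells per well; ratio of median GFP to plate DMSO average so 100% = DMSO level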
RPL19A-GFP pick2 = reconfirmed modulator of RPL19A-GFP TOR reporter in yeast. shares compounds with LAP4-GFP MLPCN. S. cerevisiae RPL19A-GFP strain, flow cytometry GFP, 3 h; hits give low values; 100% means same as DMSO wells. GFP response vs DMSO, % at 10 µM. hit rate 3% among 590;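 active means under 65% GFP response relative to DMSO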;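 further: median GFP channel fluorescence per well over the all cells gate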
CIT2-GFP pick2 = second confirmation of modulators of TOR reporter CIT2-GFP in yeast | AID 2624 | hit rate 8% among 590 | GFP response vs DMSO, % at 10 µM | S. cerevisiae CIT2-GFP strain, flow cytometry GFP, 3 h; DMSO control wells read 100% | shares compounds with LAP4-GFP MLPCN;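 active means GFP response vs DMSO above about 150%, limit read from the data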;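 further: median green fluorescence per well over all gated yeast cells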
AGP1 GFP CP2 = reconfirmed modulator of AGP1-GFP TOR reporter in yeast. percent response vs DMSO, % at 10 µM. S. cerevisiae AGP1-GFP strain, flow cytometry GFP, 3 h. AID 2643. 590 tested, under 10 active. shares compounds with LAP4-GFP MLPCN;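 active means over 150 percent of DMSO response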;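 further: median GFP channel fluorescence over all cells without mother daughter split; sample median GFP divided by mean DMSO control so 100% equals DMSO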
s288c autofluor = compound is autofluorescent in yeast s288c cells; fluorescence change (kMESF span) at 33 µM; 610 tested, under 10 active; AID 2757; shares compounds with LAP4-GFP MLPCN; S. cerevisiae s288c, 520 nm autofluorescence, flow cytometry, 3 h; hits give high values; zero means same as solvent-only cells;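 active means fluorescence span over the dose series, or activity score, above about 33, limit read from the data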
* = called active by the depositor; i = inactive; ? = inconclusive; · = not tested or not shown; + = active, no number; [ ] = dose if it differs, or a comment. Compounds with a hit are over-represented: about 1.2% of the library has one in this group of screens.

SMILES | Pemphigus Ab inh | MEP2-GFP yeast | RPL19A TOR yeast | LAP4-GFP MLPCN | AGP1-GFP MLPCN | CIT2 TOR yeast | LAP4 cherry2 | MEP2-GFP pick2 | RPL19A-GFP pick2 | CIT2-GFP pick2 | AGP1 GFP CP2 | s288c autofluor
CCn1c(CSc2n[nH]c(N)n2)nc2cc(C(=O)O)ccc21 | 104 | 178* | 101 | 125 | 104 | 109 | 97 | 98 | 100 | 101 | 101 | ·
On1ccccc1=S | 94 | 111 | 97 | 260* | 99 | 100 | 181* | 118 | 95 | 139 | 95 | 0.1
CCc1nnc(NC(=O)CCC(=O)N2CCN(C3c4ccccc4-c4ccccc43)CC2)s1 | 107 | 105 | 101 | 107 | 98 | 94 | · | · | · | · | · | ·
CCc1nc2ccccc2c(=O)n1NC(=O)c1c(O)c2cccc3c2n(c1=O)CCC3 | 104 | 83 | 57 | 93 | 58 | 81 | 114 | 129 | 64* | 122 | 39 | 2.2
COc1ccc(C2OC34CCCCC3C(C#N)(C#N)C2(C#N)C(=N)O4)cc1 (configuration not stated) | ? | 139 | 63 | 93 | 32 | 80 | 94 | 96 | 100 | 106 | 96 | ·
Cc1ccccc1N1C(=O)C(Cl)=C(N2CCN(c3ccccc3)CC2)C1=O | · | 100 | 100 | 105 | · | 94 | · | · | · | · | · | 0.1
Cn1c(SCc2cccc(F)c2)nnc1-c1ccccn1 | 103 | 96 | 101 | 91 | 96 | 80 | · | · | · | · | · | ·
COc1ccc(NC(=O)/C(C#N)=C/c2ncc([N+](=O)[O-])n2C)c(OC)c1 | 96 | 134 | 100 | 182* | 104 | 117 | · | · | · | · | · | 2.3
COc1ccc(C(=O)NC(=S)NNC(=O)c2cnccn2)cc1OC | 118 | 105 | 97 | 155*[may fluoresce green] | 79 | 95 | 168* | 155* | 103 | 127 | 90 | 0.51
CN(CCOc1ccc(Cl)cc1)C(=O)CN1C(=O)NC2(CCCC2)C1=O | 109 | 114 | 101 | 100 | 105 | 101 | · | · | · | · | · | ·
O=C(/C=C/c1ccccc1)c1cc(Br)ccc(=O)c1O | 100 | 85 | 92 | 118 | 80 | 88 | 145 | 154* | 72 | 163* | 87 | 23
O=C(N/N=C/c1cc([N+](=O)[O-])ccc1O)c1cccc(N2CCCC2=O)c1 | · | 104 | 112 | 87 | 100 | 104 | · | · | · | · | · | ·
COc1ccc(OC)c(S(=O)(=O)ON2C(=O)c3ccccc3C2=O)c1 | 290 | 87 | 101 | 182* | 78 | 80 | · | · | · | · | · | 18
COc1ccccc1C(=O)OCC(=O)Nc1ccccc1OC(F)F | 109 | 96 | 94 | 87 | 95 | 81 | · | · | · | · | · | ·
Cc1ccc(NC(=O)c2ccc(OCc3c(C)noc3C)cc2)nc1 | · | 119 | 110 | 120 | 103 | 95 | · | · | · | · | · | ·
O=C(NNC(=O)c1sccc1-n1cccc1)c1ccccc1 | 102 | 98 | 98 | 96 | 97 | 111 | · | · | · | · | · | ·
CCOc1cc(/C=N/NC(N)=O)ccc1OCC(=O)Nc1ccc(C)c(C)c1 | 101 | 100 | 97 | 106 | 106 | 99 | · | · | · | · | · | ·
Oc1cccc(-n2nnnc2SCc2ccccc2F)c1 | 100 | 103 | 95 | · | 104 | 95 | · | · | · | · | · | ·
CC(=O)Oc1ccc2c(c1)Oc1cc(OC(C)=O)ccc1C21OC(=O)c2ccccc21 | i | 230* | 109 | 206* | 111 | 164* | 148 | 175* | 222 | 403* | 119 | ·
Cc1ccc(C(=O)O)cc1N=Cc1cc(Br)cc(Br)c1O | 96 | 90 | 80 | 180* | 79 | 62 | 166* | 166* | 71 | 139 | 105 | 0.7
CCCCN(CCCC)CCNC(=O)c1cn(CC)c2ccc(S(=O)(=O)N3CCCC3)cc2c1=O | 101 | 113 | 112 | 113 | 111 | 115 | · | · | · | · | · | ·
Cc1ccc(Cl)cc1NS(=O)(=O)c1ccc(-n2cccn2)cc1 | · | 100 | 92 | 90 | 94 | 100 | · | · | · | · | · | ·
COc1ccc(NC(=O)C2CCCN(S(=O)(=O)c3ccccc3)C2)c(OC)c1 (configuration not stated) | 108 | 105 | 108 | 84 | 97 | · | · | · | · | · | · | ·
CCOC(=O)c1ccc(N=Cc2nc(-c3ccccc3)oc2OC(C)=O)cc1 | 103 | 91 | 92 | 208* | 85 | 85 | · | · | · | · | · | 0.51
C#CCOCCOCCOCCNc1nc(N2CCN(C(=O)[C@H](CCC(=O)O)n3cc(CN)nn3)CC2)nc(N2CCN(C(=O)[C@H](CCCCN)n3cc([C@@H](N)CC(N)=O)nn3)CC2)n1 | 102 | 100 | 100 | 95 | 103 | 108 | · | · | · | · | · | ·
SMILES | Pemphigus Ab inh | MEP2-GFP yeast | RPL19A TOR yeast | LAP4-GFP MLPCN | AGP1-GFP MLPCN | CIT2 TOR yeast | LAP4 cherry2 | MEP2-GFP pick2 | RPL19A-GFP pick2 | CIT2-GFP pick2 | AGP1 GFP CP2 | s288c autofluor
S=c1[nH]nc(-c2ccco2)n1/N=C/c1ccc(Cl)cc1Cl | 97 | 216* | 101 | 120 | 99 | 102 | 102 | 100 | 99 | 99 | 94 | ·
Cc1ccc(/C=C2\SC(=S)N(C3CCS(=O)(=O)C3)C2=O)o1 (configuration not stated) | 85 | 99 | 97 | 110 | 96 | 100 | · | · | · | · | · | ·
CCCOc1ccc(C(=O)NNC(=S)NC(=O)c2ccccc2)cc1 | 90 | 94 | 108 | 152* | 113 | 100 | · | · | · | · | · | 1
CC1=C(C(=O)N2CCOCC2)CC(CC(=O)NCc2ccco2)C(=O)N1CCC1=CCCCC1 (configuration not stated) | 98 | · | · | · | · | · | · | · | · | · | · | ·
CN(C(=O)CCl)C1CCCc2ccccc21 (configuration not stated) | 97 | · | · | · | · | · | · | · | · | · | · | ·
O=C1OCCC1Sc1nnc(-c2ccc(Br)cc2)o1 (configuration not stated) | 105 | 174 | 65 | 98 | 26 | 105 | 99 | 100 | 100 | 110 | 97 | ·
O=C(Nc1ccc(Cl)cc1N1CCOCC1)C1CCCCC1 | 101 | 104 | 101 | 98 | 104 | 95 | · | · | · | · | · | ·
C[C@]12C=C[C@H](O)CC1=CCC1C2CC[C@@]2(C)C1CCC21OCCO1 (some centres not stated) | 118 | 103 | 71 | 197* | 110 | 84 | 107 | 102 | 95 | 94 | 90 | ·
CC1(c2ccccc2)ON(c2ccccc2C(F)(F)F)C1=O (configuration not stated) | · | 75 | 92 | 114 | 73 | 78 | 128 | 113 | 101 | 115 | 99 | 0.3
C=CCCCCCCCC(=O)OC | 97 | 109 | 101 | 106 | 101 | 104 | · | · | · | · | · | ·
CC[C@@]1(c2ccccc2OC)ON(c2ccccc2C(F)(F)F)C1=O | 95 | 80 | 93 | 116 | 73 | 88 | 147 | 112 | 101 | 107 | 104 | 0.6
